According to paper PMC5540273 (PLoS ONE, 2017):

Experiments:
Settings in all cases: concentration: 1 μM, replicates: in singlicate; n = 1
CAMK2G = test system: CAMK2G
CAMK4 = test system: CAMK4
CAMKK1 = test system: CAMKK1
CAMKK2 = test system: CAMKK2
CASK = test system: CASK
CDC2L1 = test system: T1, CDC2L1
T1 construct: gene CDK11B

CDC2L2 = test system: CDC2L2
CDC2L5 = test system: T2, CDC2L5
T2 construct: gene CDK13

CDK11 = test system: T3, CDK11
T3 construct: gene CDK19

CDK2 = test system: CDK2
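Also: KINOMEscan kinase panel screen.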

SMILES	%Inh (CAMK2G) [%]	%Inh (CAMK4) [%]	%Inh (CAMKK1) [%]	%Inh (CAMKK2) [%]	%Inh (CASK) [%]	%Inh (CDC2L1) [%]	%Inh (CDC2L2) [%]	%Inh (CDC2L5) [%]	%Inh (CDK11) [%]	%Inh (CDK2) [%]
CN(C)c1cc(-c2ccc3c(N)n[nH]c3c2)nc(N)n1 [GSK2219329]	19	0	0	9	0	0	22	0	0	10
Nc1n[nH]c2nnc(-c3ccccc3)c(-c3ccccc3)c12 [GW554060]	17	0	13	11	71	0	0	0	0	0
Nc1nccc2scc(-c3ccc4c(c3)CCN4C(=O)Cc3ccccc3)c12 [GSK2576924]	0	3	0	7	15	8	16	0	57	0
CCS(=O)(=O)c1ccc(OC)c(Nc2ncc(-c3ccc(F)cc3)o2)c1.Cl [GW591947]	21	0	1	12	3	0	0	0	19	0
Fc1cccc(CSc2nnc(-c3ccc4c(c3)CCO4)o2)c1	20	0	9	6	0	0	0	17	0	8
COc1ccc(-c2cc3c(C)nc(N)nc3n([C@H]3CC[C@H](O)CC3)c2=O)cn1	0	0	0	0	0	0	0	0	0	0
CCc1ccc(-c2ccc3c(c2)-c2nn(C)cc2S(=O)(=O)N3C)cc1	4	0	22	9	14	0	0	16	8	0
Nc1nc(N)c2nc(-c3ccccc3)[nH]c2n1 [SKF-12778]	4	0	6	0	0	0	0	5	0	0
Cc1ccc(-c2ccc3c(ccc4sc5c(c43)NC[C@@H](C)N=C5N(C)C)n2)cn1	0	20	0	0	2	4	0	0	0	0
COc1ccc(-c2coc3ccc(-c4nnc(SCc5cccc(C#N)c5)o4)cc23)cc1	0	0	0	0	8	0	10	0	0	6
COc1cc2ncn(-c3cc(OCCCc4ccccc4)c(C(N)=O)s3)c2cc1OC [GSK205189]	29	0	3	17	52	0	3	0	0	0
O=C(Nc1n[nH]c2nc(-c3ccccc3)c(Cl)cc12)C1CC1 [SB-734909]	0	0	0	1	35	0	18	0	0	2
Cc1ccccc1COc1cc(-n2cnc3cc(Cl)ccc32)sc1C(N)=O [GW813349]	0	0	0	0	17	0	0	0	23	0
COc1cc(Nc2nccc(N3CCC(NC(=O)C4COc5ccccc5O4)C3)n2)cc(OC)c1OC (centres unmarked) [GSK1379761]	26	0	20	14	0	0	4	0	7	0
COc1ccc(-c2cc3c(C)nc(N)nc3n([C@H]3CC[C@H](OCCO)CC3)c2=O)cn1	0	5	5	0	0	11	0	0	34	0
OCCCNc1nccc(-c2c(-c3cccc(C(F)(F)F)c3)nn3cc(C(F)(F)F)ccc23)n1 [GW630813]	17	0	5	12	2	0	9	0	2	25
Nc1ncnc2c1ncn2-c1cccc(F)c1 [SKF-97560]	0	0	0	0	47	1	15	23	0	0
CCC(=O)c1c(-c2ccccc2)c2cc(Cl)ccc2c(=O)n1Cc1ccc(C(=O)O)cc1	0	0	0	0	0	0	0	0	0	0
CN1C(=O)C(Nc2ccccc2)=C(c2ccccc2)C1=O [SB-300079]	0	0	0	0	0	0	0	0	0	0
COc1cc2ncn(-c3cc(OCc4ccc(S(C)(=O)=O)cc4)c(C(N)=O)s3)c2cc1OC [GW869979]	0	0	0	0	37	0	14	31	0	0
